# Source: PubChem BioAssay (The Scripps Research Institute Molecular Screening Center)
# PAFAH2 inh – inhibitors of human PAFAH2; Q99487; recombinant PAFAH2, FP-rhodamine activity probe, fluorescence polarization; inhibition, % at 3.39 µM; hit rate 0.99% among 340,000; AID 492956;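 active means inhibition above the mean over all tested compounds plus 3 SD, cut at about 30% in these data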;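 further: inhibitors block probe labeling of enzyme so polarization drops; 0% = enzyme with DMSO and 100% = wells lacking PAFAH2 protein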
# PAFAH1B3 inh – blocks human PAF acetylhydrolase 1B catalytic subunit 3; recombinant PAFAH1B3, FP-rhodamine probe, fluorescence polarization; inhibition, % at 3.39 µM; hit rate 0.28% among 340,000; AID 492972;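 active means inhibition above the screen-wide average of all tested compounds plus 3 SD, cut at about 25% in these data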;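 further: 0% = enzyme with DMSO only and 100% = wells lacking PAFAH1B3 protein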
# pPAFAH inh – inhibitors of human plasma PAF acetylhydrolase (pPAFAH). inhibition, % at 3.39 µM. Q13093. hit rate 1.5% among 330,000. AID 463082. recombinant pPAFAH, FP-rhodamine probe fluorescence polarization;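 active means inhibition above the mean inhibition across the screen plus 3 SD, cut at about 25% in these data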;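 further: inhibitors block binding of the rhodamine activity-based probe so polarization drops; 0% = enzyme with DMSO and 100% = wells lacking pPAFAH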
# Target sequence (Q13093 whole entry, looked up): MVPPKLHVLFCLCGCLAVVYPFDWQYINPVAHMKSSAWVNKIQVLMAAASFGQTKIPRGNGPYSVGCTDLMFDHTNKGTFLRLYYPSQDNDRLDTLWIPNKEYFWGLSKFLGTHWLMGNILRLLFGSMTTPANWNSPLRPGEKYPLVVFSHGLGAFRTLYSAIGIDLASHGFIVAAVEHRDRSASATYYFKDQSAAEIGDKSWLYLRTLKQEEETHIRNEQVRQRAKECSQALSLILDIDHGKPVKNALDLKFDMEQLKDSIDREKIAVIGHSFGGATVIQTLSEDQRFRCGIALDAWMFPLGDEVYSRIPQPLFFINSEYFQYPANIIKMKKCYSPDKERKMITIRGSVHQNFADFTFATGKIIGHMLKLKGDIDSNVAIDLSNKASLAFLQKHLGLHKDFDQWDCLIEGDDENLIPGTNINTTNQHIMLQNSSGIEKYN
# PAFAH1B2 FP inh – blocks human PAF acetylhydrolase 1b catalytic subunit 2; hit rate 1.2% among 340,000; P68402; recombinant PAFAH1B2, FP-rhodamine activity probe, fluorescence polarization; inhibition, % at 3.39 µM; AID 492953;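 active means inhibition above the mean of all tested compounds plus 3 SD, cut at about 24% in these data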;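 further: 0% = enzyme with DMSO and 100% = wells lacking PAFAH1B2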
# Target sequence (P68402 whole entry, looked up): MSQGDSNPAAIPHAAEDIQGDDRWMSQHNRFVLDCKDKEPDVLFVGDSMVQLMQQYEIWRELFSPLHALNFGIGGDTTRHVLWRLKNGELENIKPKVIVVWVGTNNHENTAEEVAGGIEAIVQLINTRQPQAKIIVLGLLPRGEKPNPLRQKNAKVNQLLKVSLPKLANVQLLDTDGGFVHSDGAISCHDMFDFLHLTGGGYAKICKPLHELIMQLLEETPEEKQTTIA
# PME-1 inh – PME-1 (human) inhibition; Q9Y570; recombinant PME-1, FP-Rh probe fluorescence polarization; inhibition, % at 5.9 µM; hit rate 0.53% among 320,000; AID 2130;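 active means inhibition above the campaign mean of all compounds plus 3 SD, cut at about 26% in these data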;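 further: competitive labeling of PME-1 active site by serine hydrolase directed probe; 0% = PME-1 with DMSO and 100% = wells lacking PME-1 enzyme; inhibitors block probe labeling so polarization falls and inhibition rises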
# Fam108B inh – blocks mouse Fam108B hydrolase in RBBP9 counter-screen | AID 1947 | recombinant Fam108B, FP-Rh probe fluorescence polarization | inhibition, % at 9.51 µM | hit rate 0.33% among 300,000;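 active means inhibition above the screen mean inhibition plus 3 SD, computed separately per campaign, cut at about 18% in these data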;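 further: inhibitors lower polarization as less probe binds the enzyme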
# PAFAH2 confirm – confirmation of human PAFAH2 inhibitors; hit rate 65% among 2,300; recombinant PAFAH2, FP-rhodamine activity probe, fluorescence polarization; inhibition, % at 3.39 µM; AID 493030; shares compounds with PAFAH2 inh;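 active means mean inhibition over three repeats above a set limit taken from the earlier primary screen, cut at about 30% in these data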;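 further: inhibitor blocks binding of rhodamine activity probe so polarization falls; 0% = enzyme with DMSO and 100% = wells lacking PAFAH2 protein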
# An asterisk follows results filed as active; . = no result shown. Sampled rows, rich in hits. Any-hit rate of the full collection: about 2.9%.
SMILES,PAFAH2 inh,PAFAH1B3 inh,pPAFAH inh,PAFAH1B2 FP inh,PME-1 inh,Fam108B inh,PAFAH2 confirm
N/C(Cc1ccc([N+](=O)[O-])cc1)=N\OC(=O)c1ccco1,39.0*,1.4,1.5,7.2,3.3,2.1,36.8*
O=C(COC(=O)C12CC3CC(CC(O)(C3)C1)C2)Nc1cccc(Br)c1,74.3*,7.6,.,9.6,.,.,69.1*
CCOC(=O)c1ccn(CSc2c(F)c(F)cc(F)c2F)n1,-0.1,6.4,-0.4,5.3,-4.5,.,.
COc1cccc(C(=O)O/N=C(\N)Cc2ccc(Cl)cc2)c1,69.2*,3.9,18.8,5.3,1.4,4.9,55.9*
COc1ccc([C@H]2Cc3cc(O)cc(O)c3C(=O)O2)cc1O,2.5,-1.9,2.2,-3.6,.,.,.
CCCC(=NC(C)CC)C1=C(O)CC(c2ccccc2)CC1=O (stereo unspecified),-3.9,-1.8,2.4,5.9,-4.6,1.3,.
COC(=O)CNC(=O)COC(=O)/C=C/c1ccccc1[N+](=O)[O-],5.2,17.0,4.7,6.4,-8.6,-0.2,.
CN(Cc1ccccc1F)C(=O)CNC(=O)Cc1cccc2ccccc12,-0.9,0.5,2.5,2.4,-0.9,-0.2,.
COc1ccccc1-n1c(SCC(=O)Nc2ccc(NC(C)=O)cc2)nc2c([nH]c3ccccc32)c1=O,-6.7,-0.1,-1.3,0.8,-50.7,-11.1,.
COc1cc(/C=C(\C#N)C(=O)N2CCc3ccccc32)ccc1O,3.6,8.6,2.8,-2.3,-3.2,-0.3,.
COc1ccc(C(=O)OCC(=O)Nc2cc(S(=O)(=O)N3CCOCC3)ccc2N2CCCC2)cc1,38.5*,4.7,13.6,1.6,24.9,-1.4,33.1*
CN(c1ccccc1)S(=O)(=O)c1cccc(C(=O)OCC(=O)NCc2ccccc2)c1,26.2,8.9,17.1,6.7,.,.,.
CC1(C)CC(=O)c2cc3c(nc2C1)CC(C)(C)CC3=O,50.5*,0.8,3.4,8.7,5.4,-0.8,34.2*
CN1C2CCC1CC(NC(=O)c1cccc(C(F)(F)F)c1)C2 (stereo unspecified),32.0*,18.2,4.5,20.9,0.8,2.8,-2.1
CC(=O)Oc1ccc2c(c1)O/C(=C\c1ccncc1)C2=O,-7.2,2.6,3.2,0.5,0.0,1.6,.
COc1ccc(C(=O)OCCN=C2NS(=O)(=O)c3ccccc32)cc1OC,42.6*,13.7,2.9,0.1,3.3,6.4,23.3
COc1cccc(-c2nc3ccccc3c(=O)o2)c1,68.4*,4.5,-7.0,2.8,-1.6,-7.4,73.1*
Fc1ccccc1-c1nc2c(s1)CCc1onc(-c3ccc(Br)cc3)c1-2,-6.0,1.4,2.8,8.0,3.4,-4.0,.
CC(CN1CCCC1)C(=O)NN (stereo unspecified),0.6,10.2,5.4,0.2,-5.7,3.9,.
CC(=NNC(=O)c1cccs1)c1ccc2c(c1)OCCO2,7.0,4.2,1.7,7.0,.,.,.
CN(Cc1ccco1)C(=O)c1cc2c(s1)-c1ccc(Cl)cc1S(=O)(=O)C2,51.1*,3.3,1.8,-1.4,1.8,4.4,-10.4
O=C(COC(=O)c1ccc(NS(=O)(=O)c2cccs2)cc1)NCC1CCCO1 (stereo unspecified),22.4,2.6,7.8,1.2,-4.8,3.7,.
Cc1ccc(C(=O)NCCSc2c(C)[nH]c3ccccc23)cc1[N+](=O)[O-],29.9*,5.9,6.0,7.5,13.9,-1.8,18.7
NC(=O)Nc1ccc(C(=O)OCC(=O)NC2CCCCC2)cc1,81.2*,9.0,4.1,-0.1,-8.1,1.5,80.2*
Cc1ccccc1-c1nnc(SCC(=O)NC2CCCC2)n1C,-5.9,8.9,6.9,2.9,-3.5,-0.7,.
SMILES,PAFAH2 inh,PAFAH1B3 inh,pPAFAH inh,PAFAH1B2 FP inh,PME-1 inh,Fam108B inh,PAFAH2 confirm
CC1=C(C#N)C(=O)NC(=O)/C1=C\c1ccc(-c2ccc(C)cc2[N+](=O)[O-])o1,34.6*,13.6,.,13.1,.,.,7.8
CC(CNC(=O)COC(=O)c1ccco1)c1ccccc1 (stereo unspecified),57.1*,2.9,1.5,0.1,7.5,.,48.0*
O=C(COC(=O)C1CC2C=CC1C2)NCCc1ccccc1 (stereo unspecified),3.1,8.5,1.1,1.8,2.2,-0.7,.
Cc1cc(C(=O)OCC(=O)Nc2cccc(S(=O)(=O)N3CCOCC3)c2)c(C)o1,35.7*,2.2,6.6,-3.5,2.7,-1.7,27.2
CC(C)=CC(=O)OCC(=O)Nc1cc(C)cc(C)c1,81.2*,11.2,8.5,3.3,7.4,-2.8,84.7*
OCCC1CN(Cc2ccccc2-c2ccco2)CCN1C1CCCC1 (stereo unspecified),-0.3,-3.4,1.0,8.4,1.6,0.7,.
O=C(O)c1cccc(-c2nnn(Cc3ccccc3Cl)n2)c1,84.0*,-0.1,1.4,7.0,0.1,3.3,1.5
CCC1(c2ccccc2)NC(=O)N(CC(=O)Nc2cc(S(=O)(=O)N3CCCCC3)ccc2OC(C)C)C1=O (stereo unspecified),4.4,6.8,5.2,0.3,18.1,-0.6,.
CC(=O)c1ccc(NC(=O)c2cccc(N3C(=O)c4ccccc4C3=O)c2)cc1,-8.7,-7.9,5.5,-9.6,5.5,-14.2,.
COc1cc([N+](=O)[O-])cc(/C=C2/SC(=S)N(Cc3ccccc3)C2=O)c1O,-61.2,-90.9,-6.9,-98.9,-228.5,-73.8,.
CC(C)CNC(=O)C1Nc2ccccc2C2C=CCC12 (stereo unspecified),12.3,2.5,9.4,0.9,5.1,7.6,.
O=C(COC(=O)/C=C/c1cccs1)NC(c1ccccc1)c1ccccc1,-1.0,3.8,-0.7,-5.6,-16.0,-6.5,.
CCn1c(SCC(=O)c2ccc(O)c(O)c2)nnc1-c1ccccc1OC,42.3*,12.4,29.2*,5.5,0.4,-0.8,25.7
COc1ccccc1CCC(=O)OCC(=O)Nc1cccc(S(=O)(=O)N2CCOCC2)c1,73.3*,6.5,13.4,-5.6,-7.5,-5.2,66.0*
O=C(c1cc2cc(Br)ccc2o1)N1CCN(c2ccccc2)CC1,-1.9,-0.8,9.2,1.5,-1.5,-1.5,.
Cn1c2ccccc2n2c(=O)c(Cl)c(-c3ccccc3)c(C#N)c12,38.9*,11.8,5.5,5.3,-3.8,-0.1,23.9
CC1CCCC(C(=O)O)N1C(=O)CCSC(=O)c1ccccc1 (stereo unspecified),44.3*,11.1,1.4,2.4,-5.4,-2.6,45.6*
COc1ccccc1-n1nnnc1SCC(=O)N1CCCC1=O,51.4*,-3.1,-2.3,3.3,0.0,1.1,42.1*
